Inhibition data for one compound are collected here from ChEMBL document CHEMBL1961873, “Compounds: GSK PKIS; Assays: Nanosyn kinase panel” (2012).

Structures are written as SMILES.

The target in assay [1] is Sphingosine kinase 1 (Homo sapiens) (UniProt Q9NYA1). To be noted: at 1 µM.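 Note: mean SPHK1 inhibition value reported from the GSK PKIS kinase panel screen.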
Assay [2] deals with T1, Sphingosine kinase 2 (Homo sapiens) (UniProt Q9NRA0).
T1 sequence (whole entry): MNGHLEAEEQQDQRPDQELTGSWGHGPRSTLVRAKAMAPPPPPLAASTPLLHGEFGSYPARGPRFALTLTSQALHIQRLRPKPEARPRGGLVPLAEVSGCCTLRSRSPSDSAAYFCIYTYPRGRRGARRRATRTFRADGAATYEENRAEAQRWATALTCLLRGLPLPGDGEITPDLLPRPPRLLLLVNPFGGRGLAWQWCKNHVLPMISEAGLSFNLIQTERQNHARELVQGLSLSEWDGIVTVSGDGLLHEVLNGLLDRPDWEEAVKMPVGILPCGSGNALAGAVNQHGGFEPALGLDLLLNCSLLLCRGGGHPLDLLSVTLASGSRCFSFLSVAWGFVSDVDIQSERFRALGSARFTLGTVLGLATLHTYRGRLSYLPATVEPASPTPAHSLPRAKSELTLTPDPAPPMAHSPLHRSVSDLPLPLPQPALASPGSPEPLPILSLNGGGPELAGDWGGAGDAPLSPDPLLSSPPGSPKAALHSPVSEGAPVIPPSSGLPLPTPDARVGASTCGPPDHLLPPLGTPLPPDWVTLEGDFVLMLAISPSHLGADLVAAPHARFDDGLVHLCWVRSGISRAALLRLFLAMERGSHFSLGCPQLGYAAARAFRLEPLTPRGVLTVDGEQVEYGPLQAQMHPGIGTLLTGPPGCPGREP
The settings on record: at 0.1 µM.

For assay [3], the target named is T1, Sphingosine kinase 2 (Homo sapiens). To be noted: at 1 µM.
Assay [4] deals with Casein kinase II subunit alpha (Homo sapiens) (UniProt P68400). To be noted: at 0.1 µM.
Chain of Casein kinase II subunit alpha (Homo sapiens) (P68400 whole entry, looked up): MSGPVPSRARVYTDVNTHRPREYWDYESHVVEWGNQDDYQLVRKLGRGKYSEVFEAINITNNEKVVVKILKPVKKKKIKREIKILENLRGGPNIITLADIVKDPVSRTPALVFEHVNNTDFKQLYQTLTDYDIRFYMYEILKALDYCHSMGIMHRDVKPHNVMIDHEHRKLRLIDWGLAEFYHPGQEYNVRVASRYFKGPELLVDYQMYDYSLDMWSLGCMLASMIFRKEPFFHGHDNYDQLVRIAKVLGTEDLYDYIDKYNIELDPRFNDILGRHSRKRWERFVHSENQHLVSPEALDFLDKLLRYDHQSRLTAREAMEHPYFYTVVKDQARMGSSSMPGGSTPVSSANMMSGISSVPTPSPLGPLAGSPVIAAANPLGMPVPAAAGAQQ
The target is the same in assay [5]. To be noted: at 1 µM.
Assay [6] addresses T2, Inhibitor of nuclear factor kappa-B kinase subunit alpha (Homo sapiens) (UniProt O15111).
T2 sequence (whole entry): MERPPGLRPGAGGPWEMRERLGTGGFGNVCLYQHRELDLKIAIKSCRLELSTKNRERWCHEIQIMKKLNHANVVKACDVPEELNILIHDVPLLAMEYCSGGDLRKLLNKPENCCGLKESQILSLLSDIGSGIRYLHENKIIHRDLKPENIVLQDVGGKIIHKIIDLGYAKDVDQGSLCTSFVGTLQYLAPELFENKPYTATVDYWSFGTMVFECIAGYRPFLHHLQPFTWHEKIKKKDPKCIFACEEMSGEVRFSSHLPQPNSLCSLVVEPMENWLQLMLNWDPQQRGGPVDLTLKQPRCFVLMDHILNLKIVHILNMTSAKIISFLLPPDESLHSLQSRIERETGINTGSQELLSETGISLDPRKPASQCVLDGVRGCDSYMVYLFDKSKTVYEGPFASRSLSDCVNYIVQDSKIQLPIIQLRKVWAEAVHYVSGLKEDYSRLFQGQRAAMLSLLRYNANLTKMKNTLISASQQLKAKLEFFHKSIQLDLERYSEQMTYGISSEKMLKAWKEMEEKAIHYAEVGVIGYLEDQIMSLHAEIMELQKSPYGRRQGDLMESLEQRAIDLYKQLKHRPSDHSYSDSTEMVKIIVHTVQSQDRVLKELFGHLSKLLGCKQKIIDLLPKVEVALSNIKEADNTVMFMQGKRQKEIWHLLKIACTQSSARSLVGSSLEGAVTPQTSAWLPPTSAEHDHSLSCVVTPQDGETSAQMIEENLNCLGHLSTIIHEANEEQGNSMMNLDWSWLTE
The settings on record: at 0.1 µM.

Assay [7] addresses T2, Inhibitor of nuclear factor kappa-B kinase subunit alpha (Homo sapiens). To be noted: at 1 µM.
In assay [8] the target is T3, Inhibitor of nuclear factor kappa-B kinase subunit beta (Homo sapiens) (UniProt O14920).
T3 sequence (whole entry): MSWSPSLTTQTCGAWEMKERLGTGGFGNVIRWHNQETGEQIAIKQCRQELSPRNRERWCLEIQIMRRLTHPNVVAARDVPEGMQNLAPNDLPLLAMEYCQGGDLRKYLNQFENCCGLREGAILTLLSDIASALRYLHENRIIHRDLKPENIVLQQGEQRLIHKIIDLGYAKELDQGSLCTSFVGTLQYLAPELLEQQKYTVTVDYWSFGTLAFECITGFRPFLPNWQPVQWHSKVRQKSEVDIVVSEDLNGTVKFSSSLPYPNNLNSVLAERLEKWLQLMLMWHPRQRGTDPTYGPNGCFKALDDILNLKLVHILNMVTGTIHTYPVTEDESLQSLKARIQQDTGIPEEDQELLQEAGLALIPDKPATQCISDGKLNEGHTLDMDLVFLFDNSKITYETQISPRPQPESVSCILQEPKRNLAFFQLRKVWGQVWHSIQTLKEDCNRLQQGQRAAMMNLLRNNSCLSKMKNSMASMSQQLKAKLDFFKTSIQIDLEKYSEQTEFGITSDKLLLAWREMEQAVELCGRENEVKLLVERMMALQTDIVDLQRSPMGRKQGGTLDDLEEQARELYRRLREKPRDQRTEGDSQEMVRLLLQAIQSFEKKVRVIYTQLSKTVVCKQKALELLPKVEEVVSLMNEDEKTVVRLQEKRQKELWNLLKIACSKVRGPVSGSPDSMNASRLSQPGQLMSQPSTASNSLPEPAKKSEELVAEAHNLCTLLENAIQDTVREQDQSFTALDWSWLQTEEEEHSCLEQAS
The settings on record: at 0.1 µM.

The target of assay [9] is T3, Inhibitor of nuclear factor kappa-B kinase subunit beta (Homo sapiens). The settings on record: at 1 µM.
The target of assay [10] is T4, Inhibitor of nuclear factor kappa-B kinase subunit epsilon (Homo sapiens) (UniProt Q14164).
T4 sequence (whole entry): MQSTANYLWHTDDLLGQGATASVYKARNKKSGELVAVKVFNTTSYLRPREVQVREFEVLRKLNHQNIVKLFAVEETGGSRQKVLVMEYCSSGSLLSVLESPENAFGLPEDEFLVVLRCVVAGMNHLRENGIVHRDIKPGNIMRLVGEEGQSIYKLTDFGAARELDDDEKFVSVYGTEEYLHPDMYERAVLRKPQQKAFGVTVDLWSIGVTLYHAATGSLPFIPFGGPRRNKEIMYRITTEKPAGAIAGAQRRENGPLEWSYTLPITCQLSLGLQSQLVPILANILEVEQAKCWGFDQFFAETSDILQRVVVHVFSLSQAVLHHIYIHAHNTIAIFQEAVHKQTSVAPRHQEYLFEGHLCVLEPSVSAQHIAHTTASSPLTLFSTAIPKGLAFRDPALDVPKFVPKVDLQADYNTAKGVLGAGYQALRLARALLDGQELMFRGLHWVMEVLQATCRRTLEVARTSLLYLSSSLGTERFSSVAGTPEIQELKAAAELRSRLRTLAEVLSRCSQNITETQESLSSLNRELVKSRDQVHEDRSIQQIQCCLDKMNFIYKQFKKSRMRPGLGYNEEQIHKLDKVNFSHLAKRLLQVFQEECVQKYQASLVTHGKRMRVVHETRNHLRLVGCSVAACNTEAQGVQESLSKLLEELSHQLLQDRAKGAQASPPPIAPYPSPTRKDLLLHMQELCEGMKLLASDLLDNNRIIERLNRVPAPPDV
The settings on record: at 0.1 µM.

For assay [11], the target named is T4, Inhibitor of nuclear factor kappa-B kinase subunit epsilon (Homo sapiens). The settings on record: at 1 µM.
Assay [12] concerns the target T5, Serine/threonine-protein kinase Nek1 (Homo sapiens) (UniProt Q96PY6).
T5 sequence (whole entry): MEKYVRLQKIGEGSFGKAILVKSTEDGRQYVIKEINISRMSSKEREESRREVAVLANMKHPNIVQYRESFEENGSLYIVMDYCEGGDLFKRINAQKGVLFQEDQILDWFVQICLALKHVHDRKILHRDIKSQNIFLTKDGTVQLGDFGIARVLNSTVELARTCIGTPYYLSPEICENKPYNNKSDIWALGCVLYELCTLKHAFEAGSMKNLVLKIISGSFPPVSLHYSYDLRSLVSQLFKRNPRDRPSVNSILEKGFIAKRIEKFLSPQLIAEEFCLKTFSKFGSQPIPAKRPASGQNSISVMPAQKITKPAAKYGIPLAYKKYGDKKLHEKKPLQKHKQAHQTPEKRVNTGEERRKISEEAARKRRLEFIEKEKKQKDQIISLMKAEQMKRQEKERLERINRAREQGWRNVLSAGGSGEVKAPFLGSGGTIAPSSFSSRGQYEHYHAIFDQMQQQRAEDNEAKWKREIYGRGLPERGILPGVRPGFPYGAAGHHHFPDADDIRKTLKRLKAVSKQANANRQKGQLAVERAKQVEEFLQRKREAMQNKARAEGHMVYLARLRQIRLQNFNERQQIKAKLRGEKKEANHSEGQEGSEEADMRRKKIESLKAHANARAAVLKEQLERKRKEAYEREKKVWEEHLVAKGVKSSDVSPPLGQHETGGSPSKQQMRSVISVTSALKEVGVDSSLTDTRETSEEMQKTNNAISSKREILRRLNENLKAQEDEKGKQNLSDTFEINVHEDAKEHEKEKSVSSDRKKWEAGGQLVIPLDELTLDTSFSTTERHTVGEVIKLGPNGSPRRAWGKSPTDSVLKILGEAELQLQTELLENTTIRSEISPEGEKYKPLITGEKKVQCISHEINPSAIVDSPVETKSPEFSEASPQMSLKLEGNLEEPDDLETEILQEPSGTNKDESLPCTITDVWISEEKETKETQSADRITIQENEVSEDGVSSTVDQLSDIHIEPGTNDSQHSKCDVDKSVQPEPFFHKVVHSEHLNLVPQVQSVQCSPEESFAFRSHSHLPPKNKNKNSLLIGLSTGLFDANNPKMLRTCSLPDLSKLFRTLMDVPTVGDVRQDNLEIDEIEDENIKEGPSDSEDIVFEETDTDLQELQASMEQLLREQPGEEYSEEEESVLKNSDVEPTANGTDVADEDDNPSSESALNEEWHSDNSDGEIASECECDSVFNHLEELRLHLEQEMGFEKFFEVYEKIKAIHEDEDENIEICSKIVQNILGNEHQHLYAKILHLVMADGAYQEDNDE
The settings on record: at 0.1 µM.

Assay [13] addresses T5, Serine/threonine-protein kinase Nek1 (Homo sapiens). To be noted: at 1 µM.
For assay [14], the target named is T6, Serine/threonine-protein kinase Nek2 (Homo sapiens) (UniProt P51955).
T6 sequence (whole entry): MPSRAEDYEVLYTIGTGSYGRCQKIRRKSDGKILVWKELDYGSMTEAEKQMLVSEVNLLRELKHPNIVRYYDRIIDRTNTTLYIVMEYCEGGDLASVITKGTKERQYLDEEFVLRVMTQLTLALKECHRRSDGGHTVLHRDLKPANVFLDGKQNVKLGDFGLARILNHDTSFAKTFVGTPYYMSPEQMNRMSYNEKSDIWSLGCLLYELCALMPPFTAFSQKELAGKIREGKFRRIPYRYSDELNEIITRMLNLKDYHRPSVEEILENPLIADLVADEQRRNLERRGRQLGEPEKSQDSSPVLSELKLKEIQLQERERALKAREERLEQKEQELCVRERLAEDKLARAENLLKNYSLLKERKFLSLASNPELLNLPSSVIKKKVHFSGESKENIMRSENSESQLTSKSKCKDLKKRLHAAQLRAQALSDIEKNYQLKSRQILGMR
The settings on record: at 0.1 µM.

In assay [15] the target is T6, Serine/threonine-protein kinase Nek2 (Homo sapiens). The settings on record: at 1 µM.
Assay [16] addresses Serine/threonine-protein kinase Nek6 (Homo sapiens) (UniProt Q9HC98). The settings on record: at 0.1 µM.
The target is the same in assay [17]. To be noted: at 1 µM.
Assay [18] addresses Serine/threonine-protein kinase Nek7 (Homo sapiens) (UniProt Q8TDX7). To be noted: at 0.1 µM.
Assay [19] shares this target. To be noted: at 1 µM.
For assay [20], the target named is T7, Serine/threonine-protein kinase Nek9 (Homo sapiens) (UniProt Q8TD19).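 Note: reported value is the mean percent inhibition of NEK9.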
T7 sequence (whole entry): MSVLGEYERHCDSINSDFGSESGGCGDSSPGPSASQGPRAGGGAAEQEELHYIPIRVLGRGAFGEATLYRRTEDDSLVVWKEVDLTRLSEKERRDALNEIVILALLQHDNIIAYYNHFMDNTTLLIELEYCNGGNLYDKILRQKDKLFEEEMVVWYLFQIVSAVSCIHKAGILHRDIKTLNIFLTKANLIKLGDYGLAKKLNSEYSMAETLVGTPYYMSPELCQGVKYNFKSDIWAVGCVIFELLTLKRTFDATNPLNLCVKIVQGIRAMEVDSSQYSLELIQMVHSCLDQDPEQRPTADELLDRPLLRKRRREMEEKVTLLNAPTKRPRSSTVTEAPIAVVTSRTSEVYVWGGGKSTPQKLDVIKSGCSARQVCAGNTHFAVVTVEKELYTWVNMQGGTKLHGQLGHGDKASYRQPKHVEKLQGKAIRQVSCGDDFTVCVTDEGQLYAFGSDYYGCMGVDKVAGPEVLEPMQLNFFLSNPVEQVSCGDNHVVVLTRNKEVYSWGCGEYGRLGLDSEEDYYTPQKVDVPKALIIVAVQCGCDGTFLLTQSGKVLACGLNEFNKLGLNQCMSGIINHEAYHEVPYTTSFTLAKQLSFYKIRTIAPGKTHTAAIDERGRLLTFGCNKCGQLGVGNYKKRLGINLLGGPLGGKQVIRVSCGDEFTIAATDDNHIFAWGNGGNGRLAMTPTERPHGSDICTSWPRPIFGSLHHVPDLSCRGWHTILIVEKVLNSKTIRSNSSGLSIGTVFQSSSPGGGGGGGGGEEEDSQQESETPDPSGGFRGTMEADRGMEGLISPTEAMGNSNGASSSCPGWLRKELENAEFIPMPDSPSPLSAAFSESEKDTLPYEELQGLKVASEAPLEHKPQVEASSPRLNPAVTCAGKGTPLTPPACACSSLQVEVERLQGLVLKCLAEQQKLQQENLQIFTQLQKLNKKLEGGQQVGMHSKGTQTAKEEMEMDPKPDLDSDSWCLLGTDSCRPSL
The settings on record: at 0.1 µM.

Chain of Serine/threonine-protein kinase Nek6 (Homo sapiens) (Q9HC98 whole entry): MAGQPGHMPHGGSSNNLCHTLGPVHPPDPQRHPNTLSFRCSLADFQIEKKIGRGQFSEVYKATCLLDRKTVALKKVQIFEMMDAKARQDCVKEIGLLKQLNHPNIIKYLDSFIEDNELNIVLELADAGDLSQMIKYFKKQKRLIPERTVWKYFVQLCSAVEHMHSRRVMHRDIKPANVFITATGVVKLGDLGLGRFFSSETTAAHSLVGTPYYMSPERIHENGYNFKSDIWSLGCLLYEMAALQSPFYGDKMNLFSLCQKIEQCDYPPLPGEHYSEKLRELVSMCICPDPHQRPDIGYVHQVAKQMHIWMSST
Chain of Serine/threonine-protein kinase Nek7 (Homo sapiens) (Q8TDX7 whole entry, looked up): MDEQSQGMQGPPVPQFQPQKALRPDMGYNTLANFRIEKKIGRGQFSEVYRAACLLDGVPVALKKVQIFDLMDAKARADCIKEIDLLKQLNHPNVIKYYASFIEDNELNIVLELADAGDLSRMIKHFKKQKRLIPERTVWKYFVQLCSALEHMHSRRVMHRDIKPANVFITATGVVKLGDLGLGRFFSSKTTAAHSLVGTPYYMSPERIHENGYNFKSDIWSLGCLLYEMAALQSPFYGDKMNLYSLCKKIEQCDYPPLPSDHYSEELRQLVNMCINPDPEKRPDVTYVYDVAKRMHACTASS
Chain of Sphingosine kinase 1 (Homo sapiens) (Q9NYA1 whole entry): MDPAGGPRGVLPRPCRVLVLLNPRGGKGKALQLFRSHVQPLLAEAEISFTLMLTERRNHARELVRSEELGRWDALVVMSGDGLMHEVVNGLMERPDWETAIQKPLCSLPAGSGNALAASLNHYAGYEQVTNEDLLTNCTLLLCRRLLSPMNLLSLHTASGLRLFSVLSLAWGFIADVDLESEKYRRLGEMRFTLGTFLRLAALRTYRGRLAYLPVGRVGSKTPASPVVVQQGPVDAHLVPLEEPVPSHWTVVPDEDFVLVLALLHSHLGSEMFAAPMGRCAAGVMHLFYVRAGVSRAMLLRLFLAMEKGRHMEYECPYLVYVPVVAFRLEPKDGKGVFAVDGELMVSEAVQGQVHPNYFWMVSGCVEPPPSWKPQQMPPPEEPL

Broadly, the inhibition is the relative decrease from the control value, in per cent. For the compound `COc1ccc(-c2cc(-c3c[nH]nc3-c3ccccn3)ccn2)cc1`, the inhibition in assay [1] was 0.76%; in assay [2], -1.45%; in [3], -1.01%; in [4], 5.84%; in assay [5] it was 8.65%; in assay [6] it was -3.06%. The inhibition in assay [7] amounted to 10.5%; in assay [8], 7.11%; in assay [9], 8.08%; in assay [10] it was 7.81%; in assay [11], 9.71%; in [12] it was 2.15%. In addition, the inhibition in assay [13] worked out at 3.74%; in [14], 5.8%; in assay [15], 4.88%; in assay [16], 2.87%; in assay [17], 4.34%; in assay [18], 2.27%. Also, the inhibition in assay [19] was determined as 3.19%; in assay [20], 7.56%.
